Compound activity as filed in PubChem.
Shown are actives, neighbours in structure and some others; about 4% of the full set was active somewhere.
D1 antagonist: Antagonist of Human D 1 Dopamine Receptor: qHTS; D(1A) dopamine receptor (Homo sapiens), P21728; HEK293 TREx D1 cells, calcium flux, dopamine EC80; hits give low values; activity change, negative = inhibition, % at 10 µM; 3.2% of 360,000 active; in the data active = activity change below about -30%; also: % is scaled to controls: 0 for no effect and ±100 for the full control effect
Target sequence (P21728 whole entry, looked up): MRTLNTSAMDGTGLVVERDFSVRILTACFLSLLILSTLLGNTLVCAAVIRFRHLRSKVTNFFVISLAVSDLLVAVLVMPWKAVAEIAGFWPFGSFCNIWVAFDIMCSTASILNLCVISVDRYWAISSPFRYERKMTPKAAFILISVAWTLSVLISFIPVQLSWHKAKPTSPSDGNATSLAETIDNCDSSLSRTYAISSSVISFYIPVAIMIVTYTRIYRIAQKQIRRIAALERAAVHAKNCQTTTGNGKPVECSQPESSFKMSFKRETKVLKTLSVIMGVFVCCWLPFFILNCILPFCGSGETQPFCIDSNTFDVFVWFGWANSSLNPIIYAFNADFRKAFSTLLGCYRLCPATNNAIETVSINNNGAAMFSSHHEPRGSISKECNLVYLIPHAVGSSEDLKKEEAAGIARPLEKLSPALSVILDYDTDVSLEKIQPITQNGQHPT
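Kinetic fluorescence of a calcium dye serves as the read-out. D1-expressing Hek293 Trex cells, induced overnight at 30 C, are exposed to compound for 180 s before an EC80 dopamine addition, then read 180 s further.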
GRP78 ERSR act: qHTS for Inducers of the Endoplasmic Reticulum Stress Response (ERSR) in Human Glioma: qHTS; U87-MG GRP78 promoter luciferase reporter, 16 h; AID 602332, 2012; Potency, µM, for the others: top-dose activation, usual class: activators; 0.02% of 420,000 active; active = well fitted activation curve with a large enough effect; also: potency is read from the fitted curve at half-maximal effect; series mostly up to about 76 µM; % of control where 0% means no effect; nearly all actives have a fitted effect of over 35% in size
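ERSR induction read as luciferase luminescence (Bright-Glo, 10 min at room temperature) in stably transfected human U87-MG glioma cells exposed to compounds for 16 h, using GRP78 as sensor.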
D1 agonist: Allosteric Agonists of the Human D1 Dopamine Receptor: qHTS. HEK293 T-REx D1 cells, calcium flux, agonist mode. activation, % at 2 µM. 1% of 360,000 active. AID 504660, 2011; also: 0% is about no effect
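Tetracycline-induced HEK293 TREx D1 cells, force-coupled to calcium signalling, were dye-loaded with a no-wash calcium kit. Compound was pin-added after a 10 s baseline. Fluorescence was read kinetically at 1 cycle/s for 180 s, with calcium rises flagged as agonism.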
TRHR PAM: qHTS for Small Molecule Agonists and Allosteric Enhancers of Human TRH Receptor: Primary Screen for Enhancers; TRHR cells, fluo-8 calcium fluorescence, EC20 TRH enhancement; 0.66% of 360,000 active; enhancement, % at 2 µM; AID 493056, 2011; Thyrotropin-releasing hormone receptor (Homo sapiens), P34981; in the data active = enhancement above about 30%; also: 0% is about no effect
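Enhancer read-out: after compound pinning and an initial kinetic agonist-mode read, an EC20 of TRH (10 nM final) was injected and fluo-8 calcium signal (Ex 480/Em 530) followed at 1 s/cycle for 100 cycles in TRHR-expressing cells.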
D1 PAM: Potentiators of Human D1 Dopamine Receptor: qHTS. D(1A) dopamine receptor (Homo sapiens), P21728. HEK293 TREx D1 cells, calcium flux, dopamine EC20 potentiation. potentiation, % at 10 µM. 0.036% of 360,000 active; in the data active = potentiation above about 30%; also: 0% is about no effect
TRHR agonist: qHTS for Small Molecule Agonists and Allosteric Enhancers of Human TRH Receptor: Primary Screen for Agonists; TRHR cells, calcium flux fluo-8, FDSS agonist mode; activation, % at 2 µM; AID 493084, 2011; 0.18% of 360,000 active; also: 0% is about no effect
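TRHR-expressing cells loaded with fluo-8 calcium dye; 23 nL library compound pin-transferred, kinetic FDSS fluorescence (Ex 480/Em 530) recorded about 180 s for agonist-induced calcium release, before a 10 nM TRH EC20 addition for potentiator mode.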
Active calls of the source: *; · = not tested or not shown. Rule as the data show it, unless noted: active = activation above about 30%; inactive = the rest.

SMILES	D1 antagonist	GRP78 ERSR act	D1 agonist	TRHR PAM	D1 PAM	TRHR agonist
C=C1Cn2c(nnc2-c2ccc(Cl)cc2)S1	-61*	-4%	1	-8	-10	-2
CCOc1ccc(NC(=O)CN2CCN(CC(=O)Nc3ccc(Cl)c(C(F)(F)F)c3)CC2)cc1	-17	-4%	10	36*	-2	1
C/C(=N\NC(=O)C1CC1)c1ccc(C)cc1C	·	-1%	·	·	·	·
Cc1noc(C)c1NC(=O)N(C)C[C@H]1Oc2ccc(NC(=O)C3CC3)cc2C(=O)N([C@H](C)CO)C[C@@H]1C	·	-3%	·	·	·	·
COc1ccc(NC(=O)CN2CCN(c3nc(-c4cccc(OC)c4)cs3)CC2)cc1	-37*	-3%	2	3	-26	0
CC(=O)/C=C/c1ccc2c(c1)S(=O)(=O)N(C1CCCC1)[C@H]2CC(C)=O	·	-12%	·	·	·	·
CCN(Cc1ccncc1)Cc1ccc2c(c1)CN(C(=O)c1ccc(OC)cc1)CCO2	·	-3%	·	·	·	·
O=C(NN1C(=O)C2C3C=CC(O3)C2C1=O)c1cccc(O)c1 (stereo unspecified)	-80*	-5%	2	-3	-11	0
COc1cccc(NC(=O)CCc2ccccc2)c1	-44*	2%	-2	-1	1	-1
CCCOc1ccc(C(=O)Nc2nonc2-c2ccc(OCC)cc2)cc1	-19	-5%	3	7	1	1
CCCCn1c(=O)cc(N2CCOCC2)[nH]c1=O	-46*	-3%	3	-8	-7	0
O=C(Nc1ccccc1NC(=O)c1ccc(F)cc1)c1ccc(F)cc1	-36*	-5%	3	-8	-2	0
CC1Oc2ccccc2C=C1/C=N/NC(=O)c1ccccc1 (stereo unspecified)	-8	3%	0	0	-9	0
C/C(=N\NC(=O)c1cc(-c2ccc(C)s2)nc2ccccc12)c1cccnc1	-4	6%	2	-6	-4	-1
COC(c1ccccc1)(c1ccccc1)C(Oc1nccc(C)n1)C(=O)O (stereo unspecified)	4	-4%	-1	31*	1	0
O=C(Cc1ccc([N+](=O)[O-])cc1)OCc1ccc([N+](=O)[O-])cc1	-19	-3%	5	-8	-12	-1
Cc1ccccc1NC1=C(Cl)C(=O)N(C2CCCCC2)C1=O	10	-1%	6	-1	3	3
COc1ccccc1CNc1nc2nc3c(c(=O)n2[nH]1)CCC3	5	-3%	4	-5	3	0
COc1ccc(CC(=O)N2CCc3c([nH]c4ccccc34)C2c2ccc(SC)cc2)cc1 (stereo unspecified)	-40*	-4%	1	0	-1	0
CCOC(=O)c1ccc(COC(=O)CNS(=O)(=O)c2ccccc2)cc1	-33*	-5%	0	-27	-7	-4
Cc1cc2c(s1)c1cnn(Cc3cccc4cccnc34)c(=O)c1n2C	-1	·	1	0	7	-1
COc1ccc(-n2c(-c3ccco3)nc3c(cnn3-c3ccccc3Cl)c2=O)cc1	9	-3%	11	5	-3	0
O=C(C[n+]1cccc(Cl)c1)c1ccc(O)c(O)c1	·	0%	·	·	·	·
C=C(C)C(O)/C=C/c1ccc(C)cc1 (stereo unspecified)	·	-3%	·	·	·	·
CCN(CC)c1ccc2cc(C=O)c(=O)oc2c1	3	-4%	187*	9	-4	116*
SMILES	D1 antagonist	GRP78 ERSR act	D1 agonist	TRHR PAM	D1 PAM	TRHR agonist
Cc1sc2nc(-c3cccnc3)[nH]c(=O)c2c1-c1ccccc1	-49*	-1%	3	-6	-15	-1
C[C@@H](C(=O)Nc1ccc(OC(F)F)c(Cl)c1)N1C(=O)C2CC=CCC2C1=O (stereo partly specified)	·	-4%	·	·	·	·
CC1CCCCN1CCNC(=O)C1CCN(S(=O)(=O)c2cccc3cccnc23)CC1 (stereo unspecified)	1	-2%	-1	31*	0	0
Cc1cccc(/C=C2\Sc3ccc(C(=O)N4CCCCC4)cc3N(C)C2=O)c1	-38*	-5%	3	3	0	0
N#Cc1ccc(S(=O)(=O)N2CCN(Cc3cccs3)CC2)cc1	-64*	-1%	-1	-2	-4	0
CCOc1cccc2sc(N(CCCN(C)C)C(=O)c3ccc(C(=O)c4ccccc4)cc3)nc12	-33*	-5%	43*	-1	-2	1
CCOC(=O)c1c(NC(=O)CSc2nc3ccc(C)cc3[nH]2)sc2c1CC(C)(C)NC2(C)C	11	-5%	48*	0	1	2
Cc1ccc(OCC(=O)NNC(=S)NC(=O)c2ccc(Br)o2)c(C)c1	-13	1%	41*	3	2	-2
CCn1cc(S(=O)(=O)c2ccccc2)c(=O)c2cc(F)c(N3CCCCCC3)cc21	12	-1%	2	4	3	1
COc1ccc(NC(=O)/C(C#N)=C\c2cc(C)n(-c3ccc(Oc4ccc([N+](=O)[O-])cn4)cc3)c2C)cc1	9	-6%	3	-18	4	1
O=S(CC(O)c1ccccc1)c1ccccc1 (stereo unspecified)	·	0%	·	·	·	·
O=C1CCCC2=C1C(c1ccco1)Nc1ccc3ccccc3c12 (stereo unspecified)	-36*	-4%	8	25	-18	0
O=C(Nc1cc(C(F)(F)F)cc(C(F)(F)F)c1)Nc1cnn(-c2ccc([N+](=O)[O-])cc2)c1C(F)(F)F	-12	-2%	8	-2	-4	1
CC(=O)Nc1ccc2nc(CN3CCN(CC(C)C)C(CCO)C3)ccc2c1 (stereo unspecified)	-20	1%	2	-3	-3	1
c1ccc2c(CCc3c[nH]c4ccccc34)ccnc2c1	·	-5%	·	·	·	·
Cc1ccc(OC(=O)C(F)(F)F)c2c1NCCC2	-22	-3%	0	-4	34*	0
CN1C(=O)c2ccc(C(=O)NCc3ccc4c(c3)OCO4)cc2C1=O	-34*	-2%	0	1	-3	0
